For 10 compounds, AC50 and outcome results are on record in PubChem BioAssay (EPA / NIEHS).

Assay [1] in a line: Tanguay_ZF_120hpf_YSE_legacy: (Legacy) Oregon State University Tanguay Lab 120 Hour Post-fertilization zebrafish Assay for Yolk Sac Edema (AID 2283634).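 For AC50: actives raise the incidence of yolk sac edema above the DMSO baseline.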 A digest of the protocol: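 Tropical 5D wild-type embryos, dechorionated with pronase at 4 hpf, were exposed singly from 6 hpf to 120 hpf under static, sealed, dark conditions at 28C with 0.64% DMSO final. Yolk sac edema was scored present/absent by brightfield microscopy.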

Assay [2] is described as follows: Tanguay_ZF_120hpf_AXIS_legacy: (Legacy) Oregon State University Tanguay Lab 120 Hour Post-fertilization zebrafish Assay for Body Axis Malformation (AID 2283635).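 For AC50: potency for an increased fraction of larvae scored with body axis malformation.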 A digest of the protocol: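 Tropical 5D wild-type zebrafish embryos, dechorionated with pronase at 4 hpf, were placed singly in wells at 6 hpf and exposed statically to test chemical (0.64% DMSO final) at 28C until 120 hpf, then scored by brightfield for body axis defects.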

A short description of assay [3]: Tanguay_ZF_120hpf_EYE_legacy: (Legacy) Oregon State University Tanguay Lab 120 Hour Post-fertilization zebrafish Assay for Eye Malformation (AID 2283636).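 Note: binary presence or absence of eye malformation scored by brightfield in 120 hpf larvae.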 In outline:
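Static waterborne exposure of dechorionated zebrafish embryos (strain Tropical 5D), 6 to 120 hpf, sealed plates at 28C, 0.64% DMSO vehicle. Eye malformation is scored as a binary endpoint, with gain of signal analysed relative to DMSO.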

A short description of assay [4]: Tanguay_ZF_120hpf_SNOU_legacy: (Legacy) Oregon State University Tanguay Lab 120 Hour Post-fertilization zebrafish Assay for Snout Malformation (AID 2283637). A digest of the protocol:
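Dechorionated zebrafish, individually housed from 6 hpf in covered, sealed wells at 28C with 0.64% DMSO vehicle, were examined at 120 hpf for snout malformation. Responses were binary and analysed positive-direction relative to DMSO.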

A short description of assay [5]: Tanguay_ZF_120hpf_JAW_legacy: (Legacy) Oregon State University Tanguay Lab 120 Hour Post-fertilization zebrafish Assay for Jaw Malformation (AID 2283638).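 For AC50: active means more embryos with jaw malformation than DMSO controls.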 A digest of the protocol: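 Tropical 5D wild-type embryos, dechorionated with pronase at 4 hpf, were placed singly per well at 6 hpf and statically exposed at 28C until 120 hpf (0.64% DMSO final). Jaw malformation scored as present/absent by brightfield microscopy at 120 hpf, analyzed relative to DMSO.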

Assay [6] is described as follows: Tanguay_ZF_120hpf_OTIC_legacy: (Legacy) Oregon State University Tanguay Lab 120 Hour Post-fertilization zebrafish Assay for Otic Vesicle Malformation (AID 2283639). In outline:
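Statically exposed wild-type 5D zebrafish embryos, kept sealed and dark at 28C through 120 hours post fertilization, were examined by brightfield microscopy for otic vesicle defects. Responses were recorded as present or absent and analysed relative to DMSO.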

Assay [7] in a line: Tanguay_ZF_120hpf_PE_legacy: (Legacy) Oregon State University Tanguay Lab 120 Hour Post-fertilization zebrafish Assay for Pericardial Edema (AID 2283640).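 For AC50: potency for increased incidence of pericardial edema versus DMSO baseline.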 In outline: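 Tropical 5D wild-type zebrafish embryos were exposed statically to 120 hpf at 28C, sealed and foil-covered, in 0.64% DMSO final. Pericardial edema was scored present/absent by brightfield microscopy; dead embryos were not scored.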

Assay [8] in a line: Tanguay_ZF_120hpf_BRAI_legacy: (Legacy) Oregon State University Tanguay Lab 120 Hour Post-fertilization zebrafish Assay for Brain Malformation (AID 2283641). A digest of the protocol: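 Tropical 5D wild-type zebrafish embryos were exposed statically in sealed, foil-covered plates at 28C until 120 hpf, with 0.64% (vol/vol) final DMSO. Brain malformation was scored present/absent by brightfield microscopy, relative to DMSO baseline.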

Assay [9] is described as follows: Tanguay_ZF_120hpf_SOMI_legacy: (Legacy) Oregon State University Tanguay Lab 120 Hour Post-fertilization zebrafish Assay for Somite Malformation (AID 2283647). A digest of the protocol:
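Tropical 5D wild-type zebrafish embryos, dechorionated with pronase at 4 hpf, were placed singly at 6 hpf and statically exposed until 120 hpf at 28C in 0.64% DMSO. Somite malformation was scored present/absent by brightfield microscopy versus DMSO.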

Assay [10] in a line: Tanguay_ZF_120hpf_PFIN_legacy: (Legacy) Oregon State University Tanguay Lab 120 Hour Post-fertilization zebrafish Assay for Pectoral Fin Malformation (AID 2283648).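 Note: each larva judged yes or no for fin defect by brightfield with dead larvae skipped.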 In outline: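 Scoring of pectoral fin malformation was binary, made at 120 hpf on larvae exposed statically from 6 hpf after enzymatic chorion removal. Activity was fitted upward relative to DMSO controls at 0.64% (vol/vol).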

Assay [11] is described as follows: Tanguay_ZF_120hpf_CFIN_legacy: (Legacy) Oregon State University Tanguay Lab 120 Hour Post-fertilization zebrafish Assay for Caudal Fin Malformation (AID 2283649). In outline:
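Tropical 5D wild-type embryos, dechorionated with pronase at 4 hpf, were placed singly in wells at 6 hpf and statically exposed to compound at 28C until 120 hpf (0.64% DMSO). Caudal fin malformation was scored present/absent by brightfield microscopy.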

A short description of assay [12]: Tanguay_ZF_120hpf_PIG_legacy: (Legacy) Oregon State University Tanguay Lab 120 Hour Post-fertilization zebrafish Assay for Pigmentation Malformation (AID 2283650). A digest of the protocol:
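Endpoint is incidence of abnormal pigmentation at 120 hpf in dechorionated 5D zebrafish exposed singly from 6 hpf at 28C, DMSO vehicle at 0.64%. Embryos dying by 24 or 120 hpf are excluded from scoring.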

Assay [13] can be described thus: Tanguay_ZF_120hpf_CIRC_legacy: (Legacy) Oregon State University Tanguay Lab 120 Hour Post-fertilization zebrafish Assay for Circulatory Malformation (AID 2283651). A digest of the protocol: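 Embryos are dechorionated at 4 hpf, plated one per well at 6 hpf, then held under static exposure at 28C until 120 hpf. Malformations are recorded as binary calls; mortality excludes other endpoints.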

Assay [14] is described as follows: Tanguay_ZF_120hpf_SWIM_legacy: (Legacy) Oregon State University Tanguay Lab 120 Hour Post-fertilization zebrafish Assay for Swim Bladder Malformation (AID 2283654).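 Note: swim bladder malformation in each larva scored yes or no under brightfield.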 A digest of the protocol:
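Static waterborne exposure of single dechorionated Tropical 5D zebrafish embryos, 6–120 hpf, 28C, 0.64% DMSO final. Read-out: swim bladder malformation, present/absent, relative to DMSO negative control; trimethyltin chloride 5uM served as positive control.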

Assay [15] is described as follows: Tanguay_ZF_120hpf_TRUN_legacy: (Legacy) Oregon State University Tanguay Lab 120 Hour Post-fertilization zebrafish Assay for Truncated Body (AID 2283655). In outline: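 Tropical 5D wild-type embryos, dechorionated with pronase at 4 hpf, were placed singly in wells at 6 hpf and statically exposed at 28C until 120 hpf, final DMSO 0.64%. Truncated body was scored present/absent by brightfield microscopy.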

A short description of assay [16]: Tanguay_ZF_120hpf_NC_legacy: (Legacy) Oregon State University Tanguay Lab 120 Hour Post-fertilization zebrafish Assay for Notochord and Tail Malformation (AID 2283656). A digest of the protocol:
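Binary scoring of notochord distortion by brightfield microscopy; embryos dying were not scored. Wild-type Tropical 5D embryos, chorion removed, exposed singly and statically from 6 to 120 hpf, 28C, sealed, 0.64% DMSO.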

Assay [17] can be described thus: Tanguay_ZF_120hpf_MORT_legacy: (Legacy) Oregon State University Tanguay Lab 120 Hour Post-fertilization zebrafish Assay for Mortality (AID 2283633).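 For AC50: fitted as increase in binary mortality versus DMSO negative control.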 In outline: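 Dechorionated Tropical 5D wild-type zebrafish embryos, one per well from 6 hpf, were statically exposed at 28C in the dark until 120 hpf (0.64% DMSO final). Mortality was scored as present/absent by brightfield microscopy, fitted positively versus DMSO.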

Read-out in assay [18]: solute carrier (SLC22A6), SLC22A6 (gene 9356)
Briefly: LTEA_HepaRG_SLC22A6: Life Technologies and Expression Analysis (LTEA) Assay for solute carrier (SLC22A6) using HepaRG (AID 2283653; active = hit-call score of the fitted dose curve at least 0.9, where 1 is the maximum; inactive = score below 0.9). As to conditions: mRNA level, 48 h; actives raise or lower the signal. In outline:
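Differentiated human HepaRG cells were exposed for 48 h in serum-free induction medium to eight concentrations (top 100 uM, half-log steps, 0.5% DMSO), in duplicate. SLC22A6 mRNA was quantified by qRT-PCR, normalised to ACTB, GAPDH and POLR2A, and fitted bidirectionally against DMSO.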

Read-out in assay [19]: solute carrier (SLC10A1), SLC10A1 (gene 6554)
Description: LTEA_HepaRG_SLC10A1: Life Technologies and Expression Analysis (LTEA) Assay for solute carrier (SLC10A1) using HepaRG (AID 2283657; active = hit-call score of the fitted dose curve at least 0.9, where 1 is the maximum; inactive = score below 0.9). As to conditions: mRNA level, 48 h; actives raise or lower the signal. In outline:
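Cryopreserved HepaRG cells are thawed, plated and cultured 48 h; medium is then switched to serum-free induction medium and chemicals added (8 points, max 100 uM, 0.5% DMSO). After 48 h, RNA is isolated and SLC10A1 quantified by qRT-PCR.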

Results filed as inconclusive are left out. The source made the active and inactive calls. Rule for the calls, unless noted: active = hit-call score of the fitted dose curve at least 0.9, where 1 is the maximum; inconclusive = response in the unintended direction; inactive = score below 0.9.

On to `COC(=O)Nc1nc2ccccc2[nH]1`, for which the AC50 in assay [1] was 47.5 µM (active); in assay [3], 46.4 µM (active). Moreover, the outcome in [2], in assay [4], in [5], in [6], in assay [7] and in assay [8] was inactive. Also, the compound was called inactive in [9], in [10], in [11], in assay [12], in assay [13] and in assay [14]. For the same compound, the result in [15] and in [16] was inactive.

Consider `c1ccc(NNc2ccccc2)cc1`, for which the compound was classed as inactive in assay [17], in [1], in assay [3], in assay [4], in assay [6] and in assay [7]. In addition, the outcome in [8], in assay [9], in [11], in assay [12], in assay [13] and in assay [15] was inactive. In assay [16], the call was inactive.

On to `O=C(O)C1C2CCC(O2)C1C(=O)O` (stereo unspecified), for which the result in assay [17], in [1], in assay [2], in assay [3], in assay [4] and in assay [5] was inactive. The call in assay [9], in assay [10], in assay [11], in assay [13], in [14] and in [16] was inactive.

`O=C(Nc1ccccc1)c1ccccc1I`: the call in assay [17], in assay [8], in [9], in assay [12], in assay [14] and in assay [15] was inactive. Besides, in assay [16], the call was inactive. In addition, the AC50 is 51.3 µM (active) in assay [1]; 10.5 µM (active) in assay [3]; 12.1 µM (active) in assay [4]; 50.4 µM (active) in assay [5]; 48 µM (active) in assay [6]; 43.5 µM (active) in assay [7]. Also, the AC50 in assay [10] was 47.3 µM (active); in assay [11] it was 45 µM (active); in assay [13], 76.6 µM (active).

On to `c1ccc2c(c1)-c1cccc3cccc-2c13`, for which the compound was called inactive in [17], in assay [1], in assay [2], in assay [8], in assay [10] and in assay [11]. For the same compound, the call in [12], in assay [13], in assay [15] and in assay [16] was inactive.

Consider `ClC1=C(Cl)[C@]2(Cl)[C@H]3[C@H]([C@@H]4C=C[C@H]3C4)[C@@]1(Cl)C2(Cl)Cl`, for which the compound was called inactive in [17], in [1], in [2], in assay [4], in assay [5] and in [6]. The result in assay [8], in assay [9], in [10], in [11], in [12] and in [13] was inactive. Further, the result in assay [14], in assay [15] and in assay [16] was inactive.

As for `Brc1ccc(Oc2ccccc2)cc1`, the outcome in assay [17], in assay [1], in [2], in assay [3], in assay [5] and in assay [6] was inactive. For the same compound, the outcome in assay [8], in assay [9], in [10], in [11], in [12] and in [13] was inactive. Further, the result in [14], in assay [15] and in [16] was inactive.

Turning to `O=C(N[C@H](c1ccccc1)[C@@H]1CN2CCC1CC2)c1c(Cl)ccc(C(F)(F)F)c1Cl`, the AC50 was 26.7 µM (active) in [17] and 1.27 µM (active) in assay [2]. For the same compound, the compound was called inactive in [1], in [4], in assay [6], in assay [8], in assay [10] and in assay [12].

Take `CCN(CC)CCO`: the result in [17], in assay [1], in assay [2], in assay [3], in assay [6] and in assay [9] was inactive. Also, the compound was classed as inactive in assay [10], in [11], in assay [12], in assay [13], in [18] and in assay [14]. Besides, the call in assay [15], in assay [16] and in [19] was inactive.

For `[As]#[In]`, the call in [17], in assay [1], in assay [2], in [4], in [5] and in assay [6] was inactive. The result in assay [7], in assay [8], in assay [9], in assay [10], in assay [11] and in assay [12] was inactive. The outcome in [13], in assay [14], in assay [15] and in assay [16] was inactive.

As a reminder, the AC50 is the concentration at which the activity in the assay is half-maximal.
